Reference: ChEMBL document CHEMBL3988442, “University of Dundee, Small-Polar-MMV Screening Library” (2021)
Out of some 69,000 compounds screened, about 950 (1.4%) showed an effect of 50% or more. The list comes from a sample in which strong results are over-represented; it also holds similar structures and randomly drawn compounds.

Each compound was assayed on Mycobacterium tuberculosis (assay: Cornell M. t heat shock assay; note: in the data most compounds retested in dose-response had high values).
Type: functional, organism-based
Set-up: dose or concentration left out as unconfirmed

SMILES | Percent Effect [%]
Cc1nnc(N2CC[C@H]3C[C@H](C(=O)N4CCOCC4)O[C@H]3C2)s1.O=C(O)C(F)(F)F | 5.897
Cc1ccc(-c2cc(C(=O)NCCC3=CCCCC3)[nH]n2)o1 | 46.03
Cn1cc(CN2C[C@@H]3COC[C@]3(CNC(=O)c3ccccc3)C2)cn1.O=C(O)C(F)(F)F | -17.03
Cc1cnn(CC2CN(Cc3nc4ccccc4c(=O)[nH]3)CCO2)c1 (stereo not given) | 8.669
N#Cc1cccc(CN2CCn3cc(Cn4cccn4)nc3C2)c1.O=C(O)C(F)(F)F.O=C(O)C(F)(F)F | -31.57
CN(C)CC(=O)N1CCC2(CCc3ccc(-c4ccncc4)cc32)CC1.O=C(O)C(F)(F)F.O=C(O)C(F)(F)F | -52.11
COCC(=O)NC[C@H]1CC[C@H](c2ccnc3ncnn32)CC1 | 20.19
Cc1cc(NC(=O)CN2C(=O)CC(C)(C)c3ccccc32)no1 | 6.008
Cc1nc(Nc2cnccn2)cc(C2CN(C(C)C)C2)n1.O=CO | -9.635
CN(Cc1n[nH]c2c1CCCC2)c1nc(C2CC2)nc2c1CCNCC2 | 1.399
NCC(=O)N1CCC(c2cncc(Oc3cccnc3)n2)CC1 | -6.248
O=C(c1ccco1)N1C(CN2CCOCC2)[C@]2(O)CC[C@H]1CC2 (stereo not given in full) | 30.59
Clc1ccc(OCCNCCn2cccn2)cc1 | -6.93
Cc1ccc(CNC(CN2CCN(C)CC2)c2ccccc2)cc1 (stereo not given) | 5.608
O=C(CCN1CCC(C(=O)c2cc(F)ccc2F)CC1)NC1CC1 | -9.281
Cc1nc(C)n(CC2CCCN2Cc2nc3ccccc3n2C)n1 (stereo not given) | -5.876
O=C(O)C(F)(F)F.O=C(O)C(F)(F)F.c1cc(CN2CCO[C@H]3[C@H](OCC4CCCC4)CC[C@@H]32)ccn1 | 3.983
Cc1c(NC(=O)c2cccc(Br)c2)c(C(=O)N(C)C)nn1C | -8.879
CN(C)C(=O)N1CCO[C@@H]2CC(COCc3cccnc3)C[C@H]21.O=C(O)C(F)(F)F (stereo not given in full) | 17.51
CCn1ncc2c1C(COC)N(C(=O)c1cscn1)CC2.O=C(O)C(F)(F)F (stereo not given) | -5.863
Cn1ccnc1-c1ccc(NCCC2COc3ccccc3O2)nn1 (stereo not given) | 44.06
Cc1ccc(CN[C@@H]2COC[C@H]2Cc2cc(C)no2)cc1.O=C(O)CC(O)(CC(=O)O)C(=O)O | 0.5554
CCCN(C(=O)c1ccccn1)c1nc2c(s1)CCc1c-2cnn1C | 103.2
Cc1c(C2N3C[C@]4(C)CN2C[C@](C)(C3)C4=O)[nH]c(=O)[nH]c1=O (stereo not given in full) | 74.22

SMILES | Percent Effect [%]
CC1CCCCN1c1nc2c(c(=O)[nH]1)CCN(Cc1ccccn1)C2 (stereo not given) | -29.02
Cc1ccccc1CN1CCCC1c1cncc(Nc2nncs2)n1 (stereo not given) | 103.1
CN(C(=O)C1CCCCC1)[C@@H]1CCC[C@@H](N2CCOCC2)[C@@H]1O | -6.532
CCN1CCCc2cc(-c3cncn3C(C)CN3CCOCC3)ccc21.Cl (stereo not given) | -27.45
NC(=O)CN1CCC(c2noc3cc(F)ccc23)CC1 | -31.79
Cc1ncccc1-c1cc2cccnc2n1CCCNC(=O)C(C)(C)C.Cl | 11.8
CC(C)(C)c1cc(CN2C[C@H]3CC[C@@H]2CN(Cc2ccccn2)C3)n[nH]1 | 99.23
CC(C)NC(=O)CC1COC2(CCN(Cc3ccsc3)CC2)C1.O=C(O)C(F)(F)F (stereo not given) | -6.674
NC1(c2nc(-c3ccccc3)cc(=O)[nH]2)CCCC1 | -2.897
CNC(=O)[C@H]1C[C@@H]2CN(Cc3cccnc3OC)C[C@@H]2N1C(C)=O.O=C(O)C(F)(F)F.O=C(O)C(F)(F)F | -6.106
O=C(NCc1ccccn1)[C@H]1COC[C@H]2CN(Cc3ccoc3)C[C@H]21.O=C(O)C(F)(F)F.O=C(O)C(F)(F)F | 2.625
O=C(NCc1ccco1)[C@H]1COC[C@H]2CN(Cc3ccccn3)C[C@H]21.O=C(O)C(F)(F)F.O=C(O)C(F)(F)F | -5.073
Cc1nc(-n2nc(-c3cccs3)cc2N)[nH]c(=O)c1C | 103.7
Cc1cnn(CC(C)NCc2csc(-c3cnn(C)c3)n2)c1 (stereo not given) | -23.56
COCCCNC(=O)CN(C)C(=O)c1cc(C)ccc1O | 5.458
CC1CCN(c2ncc3c(n2)CN(C2CCS(=O)(=O)C2)C3=O)CC1 (stereo not given) | -20.34
Cc1cc(C)n(CC2CCCCN2CC(=O)Nc2nncs2)n1 (stereo not given) | 69.77
CN(C)CCN1CCO[C@@H]2CN(C(=O)Cc3ccsc3)CC[C@@H]2C1 | 50.48
Cl.Cl.O=C(NCc1cncc2c1CCN(Cc1cccs1)C2)C1CC1 | 3.264
Cc1cccc(CN2Cc3nccn3CC(CN3CCOCC3)C2)c1.O=C(O)C(F)(F)F.O=C(O)C(F)(F)F (stereo not given) | -25.56
CN1CC(=O)c2sc(NCCc3ccccc3)nc2C1 | -13.74
Cc1ccc(C(=O)N2CCc3ncnc(-c4cnn(C)c4)c3CC2)cn1.O=C(O)C(F)(F)F | -33.4
COCCN(C)C1COC2(CCN(Cc3ccccn3)CC2)C1.O=C(O)C(F)(F)F.O=C(O)C(F)(F)F (stereo not given) | -27.77
Cc1ccc(CN2CC[C@@H]3OCCN(Cc4ccncc4)[C@H]3CC2)s1.O=C(O)C(F)(F)F.O=C(O)C(F)(F)F.O=C(O)C(F)(F)F | 43.06

SMILES | Percent Effect [%]
Cc1cnn(CC2CCCN2Cc2nccn2CC(F)(F)F)c1 (stereo not given) | 101.7
O=C(COc1ccccc1)N1C[C@@H]2COC[C@]2(COc2cccnc2)C1.O=C(O)C(F)(F)F | 12.4
Cc1cccc(-c2nnn3c2COC(CNCc2nccs2)C3)c1.O=C(O)C(F)(F)F (stereo not given) | -29.09
N#Cc1cccc(C(=O)N2CC[C@H]3[C@H]2CCN3CC2CC2)c1.O=C(O)C(F)(F)F | -24.15
O=C(CCc1ccsc1)NCC1CCN(c2ccccc2)C1 (stereo not given) | 105.9
CCN(Cc1csc(C)n1)c1cccc(CO)c1 | -22.94
CN(C)CCOCC1CN(Cc2ccncc2)Cc2nnn(C)c21.O=C(O)C(F)(F)F.O=C(O)C(F)(F)F.O=C(O)C(F)(F)F (stereo not given) | -16.03
Cl.Cn1cc([C@@H]2CN(S(=O)(=O)c3ccccc3F)C[C@H]2N)c2ccncc21 | -1.741
Cn1cc(CN2CC[C@]3(C[C@H](Oc4ccccn4)CO3)C2)cn1.O=C(O)C(F)(F)F.O=C(O)C(F)(F)F | 21.89
COc1ccc(CN2CCC3(CC(=O)N(c4cncnc4)C3)C2)cc1.O=C(O)C(F)(F)F (stereo not given) | -12.31
CN(C)[C@@H]1CN(C(=O)Cc2cccc(F)c2)[C@@H]2CCCO[C@H]12.O=C(O)C(F)(F)F | -1.237
COc1ccc(CNC(=O)CN2CCc3ccccc32)cc1 | -48.79
Cc1cccc(CN2C[C@@H]3CN(C(=O)c4cnoc4C)C[C@@H]3C2=O)n1.O=C(O)C(F)(F)F | -1.837
O=C(O)C(F)(F)F.O=C(O)C(F)(F)F.O=C(c1cscn1)N1CCC2(CN(Cc3ccncc3)C2)C1 | -52.86
CSc1nccc(-c2cccc(-c3ccn(CC4COCCO4)n3)c2)n1 (stereo not given) | 87.01
Cc1ccc(N2CCC(N3C[C@@H](CN(C)C)[C@@H](CO)C3)CC2)cc1 | -10.07
O=C(O)C(F)(F)F.O=C(c1cnccn1)N1CCC2(CC1)CCN(Cc1ccccn1)C2=O | -24.58
CC(C)N1CCC2(C=C(C(=O)NC3CC3)c3ccccc32)CC1.O=C(O)C(F)(F)F | -2.25
Cc1nc(CN2CCC3(CC2)CC(c2cccnc2)C(=O)N3C)cs1.O=C(O)C(F)(F)F.O=C(O)C(F)(F)F (stereo not given) | 40.95
Cc1ccccc1-n1cc(-c2ccnc(N3CCCC(CN)C3)n2)cn1 (stereo not given) | 6.089
Cc1ccc(CN(CCCn2ccnc2)Cc2cnc(N(C)C)nc2)s1.O=C(O)CC(O)(CC(=O)O)C(=O)O | -30.9
c1ccc(-c2cc(CN3C[C@@H]4CC[C@H](C3)N(CC3CCC3)C4)on2)cc1 | 105.8
COc1ccc(C)cc1CN1CCN(Cc2nccn2C)CC1 | 1.633
Cc1ncccc1NC(=O)[C@H]1C[C@@H]2CCN(Cc3nccs3)C[C@@H]2O1.O=C(O)C(F)(F)F.O=C(O)C(F)(F)F | -3.608

SMILES | Percent Effect [%]
Cc1noc(NC(=O)c2ccc(C#N)cc2)n1 | 69.42
CCN1CCC2(CC1)CC(NC(=O)c1csnn1)c1ccccc1O2.O=C(O)C(F)(F)F (stereo not given) | 54.1
CCc1noc(CSc2n[nH]c(-c3ccccn3)n2)n1 | 92.11
CS(=O)(=O)N1CC[C@H]2OCC[C@@]2(C(=O)NCc2ccccn2)C1.O=C(O)C(F)(F)F | 65.18
CCN1Cc2nccn2CC(COCc2csc(C)n2)C1.O=C(O)C(F)(F)F.O=C(O)C(F)(F)F (stereo not given) | 34.39
Cl.Fc1ccccc1CNc1ccnc(C2CCNCC2)c1 | -7.114
Cn1ncc2c1C(COCC1CC1)N(Cc1ccoc1)CC2.O=C(O)C(F)(F)F.O=C(O)C(F)(F)F (stereo not given) | -34.45
Br.O=C(CN(C1=NCCCC1)c1ccccc1)c1ccc(OC(F)F)cc1 | 95.91
CCCC1CCCN(Cc2csc(-c3cnn(C)c3)n2)CC1 (stereo not given) | 101.6
COCC(=O)N1CCCC(C)(c2nncn2C)C1 (stereo not given) | 11.29
Cc1ccc(-c2nc(CN3CCn4c(nnc4C4CC4)C3)cs2)o1 | 171.6
O=C(O)C(F)(F)F.c1cnc(N2CCCC3(CCN(CC4CCOC4)CC3)C2)nc1 (stereo not given) | -17.62
CS(=O)(=O)N1CCC2(CC1)CC(NCC1CC1)c1ccccc12.O=C(O)C(F)(F)F (stereo not given) | 1.272
CC(=O)N1CCC[C@@H](NCc2ccc(F)cc2)[C@@H]1c1ccc(C)s1 | 15.69
CCNC(=O)c1cn(C(C)(C)C)c2ncccc12 | 35.45
CCCc1nc(N(C)CCc2noc(C(C)C)n2)c2cnn(C)c2n1 | -6.302
Cc1ccc(CN2CCC3(CC2)COCCN3S(C)(=O)=O)o1.O=C(O)C(F)(F)F | 38.18
COc1ccccc1C(=O)NC(c1ccccn1)[C@H]1CC[C@H](CN)CC1 (stereo not given in full) | 95.79
COc1cccc(CC(=O)N2CC[C@@H](OC)[C@@H]2Cc2cccnc2)c1.O=C(O)C(F)(F)F | 11.27
COCC1c2c(cnn2C)CCN1Cc1cccc(C)c1.O=C(O)C(F)(F)F.O=C(O)C(F)(F)F (stereo not given) | -46.03
Fc1cc(F)cc(CN2CCC(c3cc4ncccc4cn3)CC2)c1 | 17.06
O=C(CN1CCN(c2ccc3nncn3n2)CC1)NC1CCCC1 | 59.84
CC(C(N)=O)N(C)CCCc1cc(-c2ccc(F)cc2)n(C)n1 (stereo not given) | 22.06
